Source: PubChem BioAssay AID1159580 (chemical genetic matrix, 2015)
Among all 5,500 compounds or so, about 2,000 (36%) were called active. Inconclusive results (about 18%) are left out. No stated cut-off is given here; in the data, active means normalized growth mostly below about 0.91 (no sharp cut-off); inconclusive means no clear call, values can overlap the other calls; inactive means mostly above about 0.92. The list shows a part of the results.

Assay: chemical genetic growth profiling, strain panel (AID 1159580);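 further: tested at 20 µM; growth read once vehicle control cultures reached saturation at 30 °C; 1 = growth at the plate median or of vehicle wells; lower values mean less growth of the strain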
Conditions: growth OD
[1] = S. cerevisiae deletion strains, locus YAL013W, strain DEP1, hits give low values
[2] = S. cerevisiae deletion strains, locus YAL040C, strain CLN3, hits give low values
[3] = S. cerevisiae deletion strains, locus YCL061C, strain MRC1 (second series), hits give low values
[4] = S. cerevisiae deletion strains, locus YDR363W, strain ESC2, hits give low values
[5] = S. cerevisiae deletion strains, locus YER002W, strain NOP16, hits give low values
[6] = S. cerevisiae deletion strains, locus YGR078C, strain PAC10, hits give low values
[7] = S. cerevisiae deletion strains, locus YNL175C, strain NOP13, hits give low values
[8] = S. cerevisiae deletion strains, locus YNL197C, strain WHI3, hits give low values
[9] = S. cerevisiae deletion strains, locus YNL224C, strain SQS1, hits give low values
[10] = S. cerevisiae deletion strains, locus YOR083W, strain WHI5 (second series), hits give low values
[11] = S. cerevisiae deletion strains, locus YPL241C, strain CIN2, hits give low values

Measured: normalized growth

C[C@]12CC[C@@H](O)CC1CC[C@@H]1[C@@H]2CC[C@]2(C)C(=O)CC[C@@H]12 (stereo not given in full)
active: [1] 0.895
inactive: [2] 0.989 | [3] 1 | [4] 0.938 | [5] 1.02 | [6] 0.973 | [7] 1.01 | [8] 0.993 | [9] 0.997 | [10] 0.885 | [11] 1.04

C[C@]12CCC3C(CC[C@H]4C[C@@H](Cl)CC[C@]34C)C1CCC2=O (stereo not given in full)
inactive: S. cerevisiae deletion strains, locus YBR021W, strain FUR4, hits give low values 0.947 | S. cerevisiae deletion strains, locus YBR229C, strain ROT2, hits give low values 1.03 | S. cerevisiae deletion strains, locus YCL029C, strain bik1, hits give low values 0.968 | S. cerevisiae deletion strains, locus YDL035C, strain GPR1, hits give low values 0.921 | S. cerevisiae deletion strains, locus YDL074C, strain BRE1, hits give low values 0.87 | S. cerevisiae deletion strains, locus YDL101C, strain DUN1, hits give low values 0.997 | S. cerevisiae deletion strains, locus YDL134C, strain PPH21, hits give low values 0.977 | S. cerevisiae deletion strains, locus YDL185W, strain tfp1, hits give low values 1.02 | S. cerevisiae deletion strains, locus YDL192W, strain arf1, hits give low values 0.956 | S. cerevisiae deletion strains, locus YDR101C, strain arx1, hits give low values 1.01 | S. cerevisiae deletion strains, locus YDR150W, strain NUM1, hits give low values 1.01 | S. cerevisiae deletion strains, locus YDR162C, strain NBP2, hits give low values 0.885 | S. cerevisiae deletion strains, locus YDR318W, strain mcm21, hits give low values 0.981 | S. cerevisiae deletion strains, locus YDR388W, hits give low values 1.02 | S. cerevisiae deletion strains, locus YDR502C, strain sam2, hits give low values 0.988 | S. cerevisiae deletion strains, locus YER110C, hits give low values 1.02 | S. cerevisiae deletion strains, locus YER155C, strain BEM2, hits give low values 1.02 | S. cerevisiae deletion strains, locus YER167W, strain BCK2, hits give low values 0.983 | S. cerevisiae deletion strains, locus YGL078C, strain dbp3, hits give low values 0.99 | S. cerevisiae deletion strains, locus YGL086W, strain mad1, hits give low values 0.959 | S. cerevisiae deletion strains, locus YGL248W, strain PDE1, hits give low values 0.972 | [6] 0.951 | S. cerevisiae deletion strains, locus YGR135W, strain pre9, hits give low values 0.997 | S. cerevisiae deletion strains, locus YGR252W, strain gcn5, hits give low values 0.993 | S. cerevisiae deletion strains, locus YHR030C, strain SLT2, hits give low values 1.02 | S. cerevisiae deletion strains, locus YHR079C, strain IRE1 (second series), hits give low values 1.02 | S. cerevisiae deletion strains, locus YHR094C, strain hxt1, hits give low values 1.02 | S. cerevisiae deletion strains, locus YHR129C, strain ARP1, hits give low values 0.987 | S. cerevisiae deletion strains, locus YHR200W, strain rpn10, hits give low values 0.951 | S. cerevisiae deletion strains, locus YIL066C, strain RNR3, hits give low values 0.957 | S. cerevisiae deletion strains, locus YIL073C, strain SPO22, hits give low values 1.05 | S. cerevisiae deletion strains, locus YIL125W, strain kgd1, hits give low values 1 | S. cerevisiae deletion strains, locus YIR030C, strain dcg1, hits give low values 1.02 | S. cerevisiae deletion strains, locus YJL095W, strain BCK1, hits give low values 0.952 | S. cerevisiae deletion strains, locus YJL134W, strain LCB3, hits give low values 1.02 | S. cerevisiae deletion strains, locus YJL168C, strain set2, hits give low values 1.04 | S. cerevisiae deletion strains, locus YJL187C, strain SWE1 (second series), hits give low values 0.993 | S. cerevisiae deletion strains, locus YJR043C, strain POL32, hits give low values 0.925 | S. cerevisiae deletion strains, locus YKL009W, strain mrt4, hits give low values 1.02 | S. cerevisiae deletion strains, locus YKL068W, hits give low values 1.01 | S. cerevisiae deletion strains, locus YKL085W, strain MDH1 (second series), hits give low values 0.998 | S. cerevisiae deletion strains, locus YKL085W, strain MDH1, hits give low values 0.998 | S. cerevisiae deletion strains, locus YKR001C, strain vps1, hits give low values 0.937 | S. cerevisiae deletion strains, locus YLR039C, strain RIC1, hits give low values 0.769 | S. cerevisiae deletion strains, locus YLR058C, strain SHM2, hits give low values 0.984 | S. cerevisiae deletion strains, locus YLR102C, strain apc9, hits give low values 1.01 | S. cerevisiae deletion strains, locus YLR268W, strain sec22, hits give low values 0.982 | S. cerevisiae deletion strains, locus YLR330W, strain CHS5, hits give low values 0.987 | S. cerevisiae deletion strains, locus YLR371W, strain rom2, hits give low values 0.99 | S. cerevisiae deletion strains, locus YLR418C, strain cdc73, hits give low values 0.849 | S. cerevisiae deletion strains, locus YML016C, strain PPZ1, hits give low values 1.01 | S. cerevisiae deletion strains, locus YML032C, strain rad52, hits give low values 0.993 | S. cerevisiae deletion strains, locus YML124C, strain tub3, hits give low values 1.02 | S. cerevisiae deletion strains, locus YMR078C, strain ctf18, hits give low values 1.03 | S. cerevisiae deletion strains, locus YMR223W, strain ubp8, hits give low values 0.999 | S. cerevisiae deletion strains, locus YMR307W, strain GAS1, hits give low values 1.06 | S. cerevisiae deletion strains, locus YNL067W, strain RPL9B, hits give low values 0.986 | S. cerevisiae deletion strains, locus YNL233W, strain BNI4, hits give low values 0.969 | S. cerevisiae deletion strains, locus YNL250W, strain rad50, hits give low values 1.03 | S. cerevisiae deletion strains, locus YNL271C, strain bni1, hits give low values 1.01 | S. cerevisiae deletion strains, locus YNL298W, strain CLA4, hits give low values 0.967 | S. cerevisiae deletion strains, locus YNR052C, strain pop2, hits give low values 0.976 | S. cerevisiae deletion strains, locus YOL006C, strain TOP1, hits give low values 0.863 | S. cerevisiae deletion strains, locus YOL012C, strain htz1 0.88 | S. cerevisiae deletion strains, locus YOL147C, strain pex11, hits give low values 0.972 | S. cerevisiae deletion strains, locus YOR061W, strain CKA2, hits give low values 1.02 | S. cerevisiae deletion strains, locus YOR069W, strain VPS5, hits give low values 1.01 | S. cerevisiae deletion strains, locus YOR136W, strain idh2, hits give low values 1 | S. cerevisiae deletion strains, locus YOR144C, strain elg1, hits give low values 1.01 | S. cerevisiae deletion strains, locus YOR316C, strain cot1, hits give low values 1.02 | S. cerevisiae deletion strains, locus YPR119W, strain clb2, hits give low values 1.03 | S. cerevisiae deletion strains, locus YPR141C, strain kar3, hits give low values 1.03 | S. cerevisiae deletion strains, locus YPR163C, strain tif3, hits give low values 0.969 | S. cerevisiae deletion strains, locus YPR167C, strain met16, hits give low values 0.996 | S. cerevisiae deletion strains, strain wtn01, hits give low values 0.967 | S. cerevisiae strains, strain wild type, hits give low values 0.909
active: S. cerevisiae deletion strains, locus YNL307C, strain MCK1, hits give low values 0.888 | S. cerevisiae deletion strains, locus YOR184W, strain ser1, hits give low values 0.733

CC12CCC3C(CCC4=C(O)C(=O)CCC43C)C1CCC2=O (stereo not given)
inactive: [1] 1 | [2] 0.99 | [3] 0.998 | [4] 0.984 | [5] 0.995 | S. cerevisiae deletion strains, locus YMR263W, strain SAP30, hits give low values 1 | [7] 1.02 | [8] 0.992 | [9] 0.969 | [10] 0.986 | [11] 1.01
